Measurements: PubChem BioAssay (Tox21)
Records with an inconclusive call do not appear. Activity calls are given as the source filed them. Unless noted, calls follow the shape of the dose curve; as a rule, active = well fitted curve in the direction sought with a large enough effect in the repeat runs; inconclusive = weak or mixed curves; inactive = no such curve, though single readings can be large; an effect the other way counts as inactive or inconclusive.

Columns and labels:
[1] = biological target: Thyrotropin receptor (Homo sapiens) (UniProt P16473); assay: qHTS assay to identify small molecule antagonists of the thyroid stimulating hormone receptor (TSHR) signaling pathway (AID 1259385; calls by dose curve; also: nearly all actives have a fitted effect of over 20% in size)
Summary of the method: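 Antagonist mode: compound-treated TSHR-expressing HEK293 cells were stimulated with 1.5 ng/mL TSH (final) in presence of Ro20-1724 for 30 min at RT. HTRF cAMP detection after 1 h; each compound tested at 15 concentrations, triplicate.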

[2] = qHTS assay to identify small molecule agonists of the estrogen receptor alpha (ER-alpha) signaling pathway in the presence of an antagonist - cell viability counter screen (AID 1259386);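 also: series mostly up to about 92 µM; cells exposed to compounds for 22 h at 37 °C before the viability read; nearly all actives have a fitted effect of over 30% in size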
Summary of the method: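 VM7Luc4E2, stripped-serum pre-culture 5 d; 24hr plating; +ICI-182,780 10.0nM final; cpds 15 conc, 22hr, 37C/5% CO2; CellTiter-Fluor added at 21hr, fluorescence 1hr later.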

[3] = biological target: Progesterone receptor (Homo sapiens) (UniProt P06401); assay: qHTS assay to identify small molecule agonists of the progesterone receptor (PR) signaling pathway (AID 1346784; calls by dose curve; also: nearly all actives have a fitted effect of over 30% in size; also: potency is read from the fitted curve at half-maximal effect)
Summary of the method: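 Cells (PR-UAS-bla HEK 293T, GripTite) were plated in assay medium containing 2% charcoal-stripped FBS and incubated 6 hr. Test compounds in DMSO were added for 16 hr at 37C. FRET substrate was then loaded for 2 hr at room temperature before fluorescence reading.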

[4] = biological target: Progesterone receptor (Homo sapiens) (UniProt P06401); assay: qHTS assay to identify small molecule antagonists of the progesterone receptor (PR) signaling pathway (AID 1346795; active = well fitted inhibition curve with a large enough effect in the signal ratio in the repeat runs, not every such curve was filed as active; the % refers to the signal ratio; also: potency is read from the fitted curve at half-maximal effect)
Summary of the method: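 Antagonist mode: compounds tested against 1 nM (final) promegestone stimulation in HEK293T cells expressing PR-UAS-bla reporter, 16 hr at 37C, 5% CO2; beta-lactamase activity detected via B/G FRET substrate after 2 hr at room temperature.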

[5] = qHTS assay to identify small molecule agonists of the progesterone receptor (PR) signaling pathway - cell viability counter screen (AID 1346799; calls by dose curve; also: nearly all actives have a fitted effect of over 45% in size; also: potency is read from the fitted curve at half-maximal effect)
Summary of the method: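 Cells (PR-UAS-bla HEK293T) are plated at 3,000/well in 2% charcoal-stripped FBS medium, rested 6 hr, dosed and incubated 16 hr at 37C. CellTiter-Glo is then added and luminescence measured after 30 min at room temperature.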

[6] = qHTS assay to identify small molecule antagonists of the TGF-beta/Smad signaling pathway - cell viability counter screen (AID 1346824); also: nearly all actives have a fitted effect of over 50% in size
Summary of the method: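 Cytotoxicity counter-screen run in the same wells as the beta-lactamase Smad reporter read: CellTiter-Glo luminescence after 30 min at room temperature. HEK 293T SBE-bla cells had 5 hr compound exposure at 37 C with TGF-beta1 (0.25 ng/mL stock).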

[7] = qHTS assay to identify small molecule agonists of the TGF-beta/Smad signaling pathway - cell viability counter screen (AID 1346829); also: top concentration of the series differs between compounds; nearly all actives have a fitted effect of over 45% in size
Summary of the method: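 HEK 293T SBE-bla line, 5 hr compound exposure at 37 C, multiplexed CellTiter-Glo viability read by luminescence.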

[8] = qHTS assay to identify small molecule agonists of the TGF-beta/Smad signaling pathway (AID 1346859; active = well fitted activation curve with a large enough effect in the signal ratio in the repeat runs, not every such curve was filed as active; the % refers to the signal ratio; also: series mostly up to about 77 µM)
Summary of the method: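 Reporter line: HEK 293T with stably integrated SBE-controlled beta-lactamase. Compound exposure lasts 5 hr at 37 C and 5% CO2; substrate loading follows for 2 hr at room temperature, with emission read at 460 and 530 nm.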

[9] = biological target: Thyrotropin-releasing hormone receptor (Homo sapiens) (UniProt P34981); assay: qHTS assay to identify small molecule antagonists of the thyrotropin-releasing hormone receptor (TRHR) signaling pathway (AID 1346877; active = well fitted inhibition curve with a large enough effect in the repeat runs, not every such curve was filed as active; also: series mostly up to about 51 µM)
Summary of the method: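 Intracellular calcium fluorescence, read kinetically every second over 3 min, reports TRH-evoked signalling in HEK293 cells carrying TRHR. Test compounds were added 5 min ahead of a 1 nM TRH challenge.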

[10] = qHTS assay to identify small molecule antagonists of the progesterone receptor (PR) signaling pathway - cell viability counter screen (AID 1346798); also: series mostly up to about 92 µM; nearly all actives have a fitted effect of over 50% in size
Summary of the method: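 Counter screen for cytotoxicity: viability of PR-UAS-bla HEK293T cells was measured with CellTiter-Glo luminescence following 16 hr compound exposure in the presence of R5020.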

Measured: Potency

Sequence of Thyrotropin-releasing hormone receptor (Homo sapiens) (P34981 whole entry, looked up): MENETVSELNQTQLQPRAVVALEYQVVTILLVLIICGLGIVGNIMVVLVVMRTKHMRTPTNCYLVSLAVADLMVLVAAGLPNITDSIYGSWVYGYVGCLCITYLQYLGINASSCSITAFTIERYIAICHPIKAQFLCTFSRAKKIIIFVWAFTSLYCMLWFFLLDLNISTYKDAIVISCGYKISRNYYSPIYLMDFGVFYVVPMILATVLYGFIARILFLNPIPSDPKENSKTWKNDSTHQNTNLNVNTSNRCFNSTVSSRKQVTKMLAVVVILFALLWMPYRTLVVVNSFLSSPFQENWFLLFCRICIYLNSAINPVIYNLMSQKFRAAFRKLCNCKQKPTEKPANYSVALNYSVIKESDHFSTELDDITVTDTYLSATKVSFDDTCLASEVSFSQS
Sequence of Thyrotropin receptor (Homo sapiens) (P16473 whole entry, looked up): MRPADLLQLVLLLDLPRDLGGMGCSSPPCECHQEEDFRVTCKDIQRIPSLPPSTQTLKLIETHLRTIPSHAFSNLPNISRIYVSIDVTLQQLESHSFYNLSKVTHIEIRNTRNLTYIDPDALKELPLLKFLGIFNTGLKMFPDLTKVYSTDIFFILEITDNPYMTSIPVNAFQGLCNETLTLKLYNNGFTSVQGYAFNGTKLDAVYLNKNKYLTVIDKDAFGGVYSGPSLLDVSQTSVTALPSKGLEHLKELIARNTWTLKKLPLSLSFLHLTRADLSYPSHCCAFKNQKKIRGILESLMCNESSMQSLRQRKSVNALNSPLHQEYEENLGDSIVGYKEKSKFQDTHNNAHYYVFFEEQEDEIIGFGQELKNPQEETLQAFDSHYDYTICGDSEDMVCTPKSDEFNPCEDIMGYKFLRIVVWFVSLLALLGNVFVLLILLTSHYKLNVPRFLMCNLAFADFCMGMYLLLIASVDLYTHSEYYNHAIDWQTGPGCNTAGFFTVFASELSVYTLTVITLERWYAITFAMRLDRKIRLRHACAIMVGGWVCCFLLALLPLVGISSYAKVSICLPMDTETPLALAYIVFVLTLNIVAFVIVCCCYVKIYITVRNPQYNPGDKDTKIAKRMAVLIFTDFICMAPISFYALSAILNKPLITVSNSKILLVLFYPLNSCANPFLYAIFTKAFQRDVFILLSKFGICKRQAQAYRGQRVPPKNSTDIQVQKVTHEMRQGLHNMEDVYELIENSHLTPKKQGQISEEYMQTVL
Sequence of Progesterone receptor (Homo sapiens) (P06401 whole entry, looked up): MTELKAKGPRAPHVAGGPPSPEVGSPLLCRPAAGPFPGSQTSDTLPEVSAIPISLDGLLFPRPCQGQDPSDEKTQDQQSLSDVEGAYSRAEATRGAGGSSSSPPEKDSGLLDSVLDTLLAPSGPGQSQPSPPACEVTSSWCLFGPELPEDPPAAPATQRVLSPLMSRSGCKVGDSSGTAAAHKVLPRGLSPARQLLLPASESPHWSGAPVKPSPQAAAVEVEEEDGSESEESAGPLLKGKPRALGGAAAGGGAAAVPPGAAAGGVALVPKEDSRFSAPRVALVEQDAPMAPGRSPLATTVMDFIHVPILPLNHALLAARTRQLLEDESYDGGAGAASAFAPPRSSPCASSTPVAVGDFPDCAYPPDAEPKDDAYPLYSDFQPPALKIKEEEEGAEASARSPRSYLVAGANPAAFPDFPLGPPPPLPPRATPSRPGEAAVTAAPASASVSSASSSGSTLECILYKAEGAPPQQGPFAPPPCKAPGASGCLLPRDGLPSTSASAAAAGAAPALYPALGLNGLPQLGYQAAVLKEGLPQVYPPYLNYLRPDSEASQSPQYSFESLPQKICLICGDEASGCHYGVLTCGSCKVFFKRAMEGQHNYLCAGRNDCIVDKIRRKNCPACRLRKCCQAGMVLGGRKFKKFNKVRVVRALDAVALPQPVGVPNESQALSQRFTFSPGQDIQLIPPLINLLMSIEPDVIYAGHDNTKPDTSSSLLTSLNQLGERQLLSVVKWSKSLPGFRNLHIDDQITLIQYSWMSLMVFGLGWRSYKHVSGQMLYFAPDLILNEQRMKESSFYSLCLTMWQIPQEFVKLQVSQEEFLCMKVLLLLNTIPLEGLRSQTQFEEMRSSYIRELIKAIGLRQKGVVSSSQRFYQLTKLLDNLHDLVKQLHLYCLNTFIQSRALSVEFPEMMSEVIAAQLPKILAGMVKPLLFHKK

CC(C)[N+](C)(C)CC(O)COc1cccc2ccccc12 (stereo not given)
not listed: [10]
inactive: all other assays above

O=C(O)c1ccccc1S
not listed: [9] | [10]
inactive: all other assays above

O=C(O)C1CCC1
not listed: [10]
inactive: all other assays above

COC[C@H](c1ccc(C(F)(F)F)cc1)N1CCN(C2(C)CCN(C(=O)c3c(C)ncnc3C)CC2)C[C@H]1C
not listed: [5] | [6]
inactive: all other assays above

C=CCn1c(=O)n([C@@H]2O[C@H](CO)[C@@H](O)[C@H]2O)c2nc(N)[nH]c(=O)c21
not listed: [5] | [10]
inactive: all other assays above

CC(C)(C)C(=O)/C=C/c1ccc(Cl)cc1
not listed: [10]
inactive: all other assays above

N#CC1(O)CCCCC1
not listed: [9] | [10]
inactive: all other assays above

Oc1cc(O)c2c(c1)O[C@H](c1ccc(O)c(O)c1)[C@H](O)C2
not listed: [9] | [10]
inactive: all other assays above

C[C@H](O)C(=O)Nc1c(I)c(C(=O)NC(CO)CO)c(I)c(C(=O)NC(CO)CO)c1I
not listed: [6] | [9] | [10]
inactive: all other assays above

Nc1cc(C(Cl)=C(Cl)Cl)c(S(N)(=O)=O)cc1S(N)(=O)=O
not listed: [7] | [10]
inactive: all other assays above

CO
not listed: [10]
inactive: all other assays above

CCCCNc1ccccc1
not listed: [7] | [10]
inactive: all other assays above

CCCOCC(C)OCC(C)O (stereo not given)
not listed: [10]
inactive: all other assays above

CCCC(C)C(=O)O (stereo not given)
active: [5] 18.5 µM
not listed: [6] | [7] | [10]
inactive: all other assays above

OCC(CO)(CO)COCC(CO)(CO)CO
not listed: [10]
inactive: all other assays above

CO[Si](OC)(OC)OC
not listed: [6] | [10]
inactive: all other assays above

C=C(C)C(=O)OCCC(C)OC(=O)C(=C)C (stereo not given)
not listed: [10]
inactive: all other assays above

CN(C)C(=O)Nc1ccccc1
not listed: [10]
inactive: all other assays above

CC(C)(C)N(CCO)CCO
not listed: [6] | [10]
inactive: all other assays above

CC(C)COC(=O)c1ccccc1O
not listed: [10]
inactive: all other assays above

COC(=O)c1ccc(C(=O)OC)c(C(=O)OC)c1
not listed: [4] | [9]
inactive: all other assays above

Oc1ccc2c(c1)OC[C@@H](N1CCC(O)(c3ccc(F)cc3)CC1)[C@H]2O
active: [4] 10.6 µM
not listed: [6] | [10]
inactive: all other assays above

C#CC(O)CCCCC (stereo not given)
active: [3] 27.5 µM
not listed: [7] | [9] | [10]
inactive: all other assays above

CCN1CCCC(OC(=O)C(c2ccccc2)c2ccccc2)C1 (stereo not given)
not listed: [5] | [10]
inactive: all other assays above

CCCCCC[C@@H](CCC)C(=O)O
not listed: [5] | [6] | [10]
inactive: all other assays above

CCOC(=O)Cn1c(=O)sc2cccc(Cl)c21
not listed: [4]
inactive: all other assays above

CCO[Si](CCCN=C=O)(OCC)OCC
not listed: [10]
inactive: all other assays above

O=c1[nH]c2ccccc2c(=O)n1CCCl
not listed: [2]
inactive: all other assays above

CCCCCCCCCCCCCCCCCCOCC(O)CO (stereo not given)
not listed: [2] | [6] | [9]
inactive: all other assays above

CO[Si](CCCNCCC[Si](OC)(OC)OC)(OC)OC
not listed: [4] | [7]
inactive: all other assays above

NC(=O)c1ncn([C@@H]2O[C@H](CO)[C@@H](O)[C@H]2O)c1N
not listed: [2]
inactive: all other assays above

Cc1ncc(CSSCc2cnc(C)c(O)c2CO)c(CO)c1O
not listed: [2]
inactive: all other assays above

CCN1CCCC1CNC(=O)c1cc(S(N)(=O)=O)ccc1OC (stereo not given)
inactive: [1] | [2] | [3] | [7] | [8] | [9]

CCCCCCOC(=O)CC(CC(=O)OCCCCCC)(OC(=O)CCC)C(=O)OCCCCCC
not listed: [3] | [5] | [9]
inactive: all other assays above

COc1ccc2cc(C=O)ccc2c1
not listed: [4]
inactive: all other assays above

CC(C)CCCC(C)NCCC(C)C (stereo not given)
not listed: [2]
inactive: all other assays above

COc1nc(C)nc(N)n1
not listed: [2]
inactive: all other assays above

CC(C)COC(=O)C(C)C
inactive: [1] | [2] | [10] | [7] | [8] | [9]

CCO[Si](C)(OCC)OCC
not listed: [2]
inactive: all other assays above

NC(=O)c1c(Cl)cccc1Cl
not listed: [4]
inactive: all other assays above

CC(C)(C)CC(C)(C)N
not listed: [3] | [4] | [9]
inactive: all other assays above

O=C(O)C(O)[C@H](O)[C@@H](O)[C@H](O)[C@H](O)CO (stereo not given in full)
active: [5] 49.1 µM
not listed: [3] | [9] | [10]
inactive: all other assays above

CC12CCC(CC1=O)C2(C)C (stereo not given)
not listed: [2]
inactive: all other assays above

C=C(C)[C@@H]1CCC2=CC(=O)C[C@@H](C)[C@]2(C)C1
not listed: [4] | [9] | [10]
inactive: all other assays above

O=S(=O)(O)c1ccccc1O
not listed: [2] | [9]
inactive: all other assays above

CCCc1ccccc1O
not listed: [2]
inactive: all other assays above

NS(=O)(=O)c1cc(C2(O)NC(=O)c3ccccc32)ccc1Cl (stereo not given)
not listed: [4] | [6]
inactive: all other assays above

CCCCCCCCCCC1CO1 (stereo not given)
not listed: [2]
inactive: all other assays above

CCCC=O
not listed: [2] | [9]
inactive: all other assays above

CCCCCCCCC=O
inactive: [1] | [2] | [4] | [10] | [7]

Cc1onc(-c2ccccc2)c1-c1ccc(S(N)(=O)=O)cc1
not listed: [4] | [5] | [10]
inactive: all other assays above

OC[C@H]1O[C@@H]2O[C@H]3[C@H](O)[C@@H](O)[C@@H](O[C@H]4[C@H](O)[C@@H](O)[C@@H](O[C@H]5[C@H](O)[C@@H](O)[C@@H](O[C@H]6[C@H](O)[C@@H](O)[C@@H](O[C@H]7[C@H](O)[C@@H](O)[C@@H](O[C@H]8[C@H](O)[C@@H](O)[C@@H](O[C@H]9[C@H](O)[C@@H](O)[C@@H](O[C@H]1[C@H](O)[C@H]2O)O[C@@H]9CO)O[C@@H]8CO)O[C@@H]7CO)O[C@@H]6CO)O[C@@H]5CO)O[C@@H]4CO)O[C@@H]3CO
not listed: [3] | [4]
inactive: all other assays above

C=CCSCC1Nc2cc(Cl)c(S(N)(=O)=O)cc2S(=O)(=O)N1 (stereo not given)
not listed: [2]
inactive: all other assays above

CCCCCN(CCCCC)C(=O)C(CCC(=O)O)NC(=O)c1ccc(Cl)c(Cl)c1 (stereo not given)
inactive: [1] | [2] | [3] | [8] | [9]
